Reference: the antibiotic and cytotoxicity screens of Wong et al. (2023)
Out of some 39,000 compounds screened, about 1,500 (3.8%) were called active. What follows is part of a selection rich in actives, with near analogues and random picks from the rest.

Tested on: HSkMC (human skeletal muscle cells)
Experiment: cytotoxicity call (relative viability < 0.9)
Conditions: 10 µM

Compound	cytotoxicity call
COc1ccc(NC(=O)Nc2ccc3c(c2)C(=O)N([C@H](C)CO)C[C@H](C)[C@@H](CN(C)Cc2ccc4c(c2)OCO4)OCCCC[C@H](C)O3)cc1	inactive
C[C@H]1CN([C@@H](C)CO)C(=O)c2cccc(NC(=O)Nc3ccc(C(F)(F)F)cc3)c2O[C@H]1CN(C)C(=O)Nc1ccc(F)cc1	inactive
COc1ccc(NC(=O)Nc2ccc3c(c2)[C@H]2C[C@H](CC(=O)NCc4ccncc4)O[C@H](CO)[C@H]2O3)cc1	inactive
COc1ccccc1S(=O)(=O)N(C)C[C@@H]1OCc2cn(nn2)CCCC(=O)N([C@@H](C)CO)C[C@@H]1C	inactive
COc1ccc(S(=O)(=O)N(C)C[C@H]2OCCCC[C@@H](C)Oc3ccc(NC(=O)Nc4ccc5c(c4)OCO5)cc3C(=O)N([C@@H](C)CO)C[C@@H]2C)cc1	inactive
C[C@@H]1CN([C@H](C)CO)C(=O)Cc2cc(NS(=O)(=O)c3ccc(Cl)cc3)ccc2O[C@H]1CN(C)Cc1ccc(Oc2ccccc2)cc1	active
C[C@@H]1CN([C@@H](C)CO)C(=O)Cc2cc(NS(=O)(=O)c3ccc(F)cc3)ccc2O[C@H]1CN(C)Cc1ccc(Cl)c(Cl)c1	inactive
C[C@@H]1CCCCO[C@H](CN(C)Cc2ccc3c(c2)OCO3)[C@@H](C)CN([C@H](C)CO)C(=O)c2cc(NS(=O)(=O)c3ccccc3)ccc2O1	inactive
CN(C)C(=O)C1CCN(S(C)(=O)=O)CC1	inactive
C[C@H]1CN([C@@H](C)CO)C(=O)Cc2cc(NC(=O)CCC(F)(F)F)ccc2O[C@H]1CN(C)Cc1ccc(-c2ccccc2)cc1	inactive
C[C@@H]1CN([C@H](C)CO)C(=O)c2c(c3ccccc3n2C)-c2ccccc2CO[C@@H]1CN(C)C(=O)Nc1ccc(-c2ccccc2)cc1	inactive
Cc1noc(C)c1NC(=O)Nc1ccc2c(c1)C(=O)N([C@H](C)CO)C[C@H](C)[C@H](CN(C)C(=O)Cc1ccccc1)OCCCC[C@@H](C)O2	inactive
O=C(Nc1cccc2cccnc12)[C@@H]1[C@H](c2ccc(I)cc2)CC(=O)N1C(=O)OCc1ccccc1	inactive
C[C@H]1CN([C@@H](C)CO)C(=O)c2cccc(NS(=O)(=O)c3cccs3)c2O[C@H]1CN(C)S(=O)(=O)c1cccs1	inactive
C[C@@H]1CCCCO[C@H](CN(C)S(=O)(=O)c2ccc(F)cc2)[C@@H](C)CN([C@@H](C)CO)C(=O)c2cc(NC(=O)Nc3ccc(F)cc3)ccc2O1	inactive
C[C@@H]1CCCCO[C@@H](CN(C)Cc2ccc(C(F)(F)F)cc2)[C@@H](C)CN([C@@H](C)CO)C(=O)c2cc(NC(=O)NC3CCCCC3)ccc2O1	active
Cc1noc(C)c1NC(=O)N(C)C[C@@H]1Oc2ccc(NS(C)(=O)=O)cc2CC(=O)N([C@H](C)CO)C[C@H]1C	inactive
